# Several values for one entry are separate records, joined by “and”; a condition that tells them apart may be missing. Equal values may be shown once. Values without a mark were called inactive. Records with an inconclusive call do not appear. Entries that show only a call come without a potency. Activity calls are given as the source filed them. Unless noted, calls follow the shape of the dose curve; as a rule, active = well fitted curve in the direction sought with a large enough effect in the repeat runs; inconclusive = weak or mixed curves; inactive = no such curve, though single readings can be large; an effect the other way counts as inactive or inconclusive.
# Experiments:
# [1] = qHTS assay for small molecules that induce genotoxicity in human embryonic kidney cells expressing luciferase-tagged ATAD5 (AID 651632); also: nearly all actives have a fitted effect of over 15% in size
# Procedure, shortened: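 DMSO vehicle served as the control. HEK293T reporter cells, 16 hr at 37C, then 30 min Amplite at room temperature; ATAD5 induction is measured as luciferase activity.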
# [2] = qHTS assay for small molecule disruptors of the mitochondrial membrane potential - cell viability (AID 720634; calls by dose curve;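 also: human HepG2 liver cancer cells; nearly all actives have a fitted effect of over 20% in size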)
# Procedure, shortened: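 Viability of HepG2 cells is scored from ATP content by luminescence; cells are exposed to compound for 1 hr at 37 C and 5% CO2, then dosed with m-MPI dye before the CellTiter-Glo reagent.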
# [3] = qHTS assay for small molecule disruptors of the mitochondrial membrane potential (AID 720635); also: potency is read from the fitted curve at half-maximal effect
# Procedure, shortened: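 HepG2 cells exposed to compound 1 hr at 37C, then Mito-MPS dye 30 min. Ratio read of aggregate (540/590 nm) versus monomer (490/535 nm) fluorescence.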
# [4] = qHTS assay to test for compound auto fluorescence at 590 nm (red) in HepG2 cells (AID 720674)
# Procedure, shortened: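 HepG2 cells, 2,000 per well in MEM with 10% FBS, attached overnight at 37 C, then got 23 nL compound or DMSO. After 1 hr at 37 C, 5% CO2, red fluorescence was read at 540/590 nm against Rose Bengal sodium as reference.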
# [5] = qHTS assay to test for compound auto fluorescence at 535 nm (green) in HepG2 cells (AID 720675)
# [6] = qHTS assay to test for compound auto fluorescence at 460 nm (blue) in HEK293 cells (AID 720678)
# Procedure, shortened: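 HEK293, 2,000 cells/well, 10% dialyzed FBS; attach 4-5 hr 37C; pin compound or DMSO; o/n 37C/5% CO2; fluorescence 405/460 nm; triamterene-equivalent units.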
# [7] = qHTS assay to test for compound auto fluorescence at 590 nm (red) in HEK293 cells (AID 720679)
# Procedure, shortened: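 Intensity at 540nm excitation and 590nm emission is reported as Rose Bengal sodium-equivalent autofluorescence. Measurements followed overnight exposure (37C, 5% CO2) of HEK293 cells, 2,000 per well, to 23 nL compound.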
# [8] = qHTS assay to test for compound auto fluorescence at 460 nm (blue) in HEK293 cell free culture (AID 720681)
# Procedure, shortened: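 Compounds were added to cell-free DMEM with 10% FBS and fluorescence read directly. The blue channel used 405 nm excitation and 460 nm emission, with triamterene as the reference fluorophore.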
# [9] = qHTS assay to test for compound auto fluorescence at 535 nm (green) in HEK293 cell free culture (AID 720682)
# Procedure, shortened: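 DMEM + 10% FBS, cell-free; cpd or DMSO pinned in; Ex485/Em535 read; output as fluorescein-equivalent signal.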
# [10] = qHTS assay to test for compound auto fluorescence at 590 nm (red) in HEK293 cell free culture (AID 720683)
# Procedure, shortened: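 Cell-free wells of DMEM with 10% FBS received compound, and intrinsic fluorescence was read at excitation/emission 540/590 nm. Values expressed as equivalence to Rose Bengal sodium.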
# [11] = qHTS assay to test for compound auto fluorescence at 590 nm (red) in HepG2 cell free culture (AID 720684)
# Procedure, shortened: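 Auto fluorescence equivalency versus Rose Bengal sodium, red channel Ex/Em 540/590 nm; compounds in cell-free MEM/10% FBS; DMSO vehicle control.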
# [12] = qHTS assay to test for compound auto fluorescence at 460 nm (blue) in HepG2 cell free culture (AID 720685)
# Procedure, shortened: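 Cell-free plates of MEM plus 10% FBS received 23 nL compound or DMSO vehicle; blue-channel (405/460 nm) intensity scored against triamterene as reference fluorophore.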
# [13] = qHTS assay to test for compound auto fluorescence at 535 nm (green) in HepG2 cell free culture (AID 720686)
# [14] = qHTS assay for small molecules that induce genotoxicity in human embryonic kidney cells expressing luciferase-tagged ATAD5 - cell viability (AID 651634; calls by dose curve; also: nearly all actives have a fitted effect of over 25% in size; also: potency is read from the fitted curve at half-maximal effect)
# Procedure, shortened: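 Here HEK293T cells with the ATAD5 luciferase reporter are incubated with test compounds for 15.5 hr, and cytotoxicity is then gauged by measuring protease activity in live cells using fluorescence.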
# [15] = qHTS assay to test for compound auto fluorescence at 535 nm (green) in HEK293 cells (AID 720680)
# [16] = qHTS assay to test for compound auto fluorescence at 460 nm (blue) in HepG2 cells (AID 720687)
# Procedure, shortened: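 HepG2 cells in MEM with 10% FBS, attached overnight at 37 C, were exposed to compound or DMSO for 1 hr at 37 C, 5% CO2. Blue fluorescence was read at 405/460 nm, with triamterene as reference fluorophore.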
# [17] = biological target: Glucocorticoid receptor (Homo sapiens) (UniProt P04150); assay: qHTS assay to identify small molecule agonists of the glucocorticoid receptor (GR) signaling pathway (AID 720691; active = well fitted activation curve with a large enough effect in the signal ratio in the repeat runs, not every such curve was filed as active; the % refers to the signal ratio); details: GR-bla HeLa, beta-lactamase reporter ratio, 18 h; activation: at 62.4 µM (top of the series) unless noted
# Glucocorticoid receptor (Homo sapiens), sequence (P04150 whole entry, looked up): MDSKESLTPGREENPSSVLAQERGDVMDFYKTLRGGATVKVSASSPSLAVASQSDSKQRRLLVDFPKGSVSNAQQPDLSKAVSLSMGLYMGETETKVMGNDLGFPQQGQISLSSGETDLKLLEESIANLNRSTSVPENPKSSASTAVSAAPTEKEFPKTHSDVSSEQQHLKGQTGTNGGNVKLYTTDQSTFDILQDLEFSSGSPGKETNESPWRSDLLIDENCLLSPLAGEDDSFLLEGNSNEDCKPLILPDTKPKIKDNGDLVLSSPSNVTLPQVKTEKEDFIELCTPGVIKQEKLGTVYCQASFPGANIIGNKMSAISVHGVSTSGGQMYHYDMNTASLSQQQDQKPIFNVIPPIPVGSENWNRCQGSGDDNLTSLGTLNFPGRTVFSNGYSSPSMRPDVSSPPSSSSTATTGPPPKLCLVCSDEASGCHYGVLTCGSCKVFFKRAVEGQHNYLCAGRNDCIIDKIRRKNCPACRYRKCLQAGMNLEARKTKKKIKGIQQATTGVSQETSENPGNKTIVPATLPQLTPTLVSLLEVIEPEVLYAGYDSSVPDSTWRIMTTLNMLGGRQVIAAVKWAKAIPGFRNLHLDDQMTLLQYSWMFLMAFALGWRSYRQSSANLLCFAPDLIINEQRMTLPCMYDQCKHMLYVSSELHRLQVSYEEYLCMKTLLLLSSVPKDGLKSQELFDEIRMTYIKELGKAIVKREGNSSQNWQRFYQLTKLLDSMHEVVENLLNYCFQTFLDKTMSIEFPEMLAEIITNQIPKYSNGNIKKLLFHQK
# Procedure, shortened: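 Compounds in DMSO, alongside positive controls, were added to GR-bla HeLa reporter cells and incubated 18 h at 37 C; GRE-driven beta-lactamase was detected by fluorescence after 2 h with FRET substrate at room temperature.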
# [18] = qHTS assay for small molecule agonists of the p53 signaling pathway - cell viability (AID 651633; calls by dose curve; also: nearly all actives have a fitted effect of over 30% in size; also: potency is read from the fitted curve at half-maximal effect)
# Procedure, shortened: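 p53RE-bla cells were treated with compound for 16 hours at 37 C. Cytotoxicity was then measured as CellTiter-Glo luminescence after 30 min at room temperature.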
# [19] = biological target: Glucocorticoid receptor (Homo sapiens) (UniProt P04150); assay: qHTS assay to identify small molecule antagonists of the glucocorticoid receptor (GR) signaling pathway (AID 720692; active = well fitted inhibition curve with a large enough effect in the signal ratio in the repeat runs, not every such curve was filed as active; the % refers to the signal ratio; also: potency is read from the fitted curve at half-maximal effect)
# Procedure, shortened: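 In a 1536-well cell format, compounds were added 4 h after seeding GR-bla HeLa cells, together with dexamethasone at 5 nM final; reporter activity was measured by FRET-substrate fluorescence following 18 h at 37 C.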
Structure (SMILES),Potency [1],Potency [2],Potency [3],Potency [4],Potency [5],outcome [6],Potency [7],outcome [8],outcome [9],Potency [10],Potency [11],outcome [12],Potency [13],Potency [14],outcome [15],outcome [16],Potency [17],Potency [18],Potency [19]
CC(C)C[C@H]1C(=O)N2CCC[C@H]2[C@]2(O)O[C@](NC(=O)[C@@H]3C=C4c5cccc6[nH]c(Br)c(c56)C[C@H]4N(C)C3)(C(C)C)C(=O)N12,inactive,inactive,10.6 µM (active) and 8.23 µM (active),inactive,inactive,inactive,inactive,inactive,inactive,inactive,inactive,inactive,inactive,,,,,,
C=CC(=O)OCCOc1ccccc1,,inactive,,inactive,inactive,inactive,inactive,inactive,inactive,,inactive,inactive,inactive,inactive,inactive,inactive,inactive,,
CCCCCCCCCCCCCCOS(=O)(=O)O,,inactive,,inactive,inactive,inactive,inactive,inactive,inactive,inactive,inactive,inactive,inactive,inactive,inactive,inactive,,,
OC(C#CCN1CCCC1)(c1ccccc1)c1ccccc1,,inactive,,inactive,inactive,inactive,,inactive,inactive,inactive,inactive,inactive,inactive,inactive,inactive,inactive,inactive,,
O=C(Nc1ccc(S(=O)(=O)N2CCOCC2)cc1)c1cc(Cl)ccc1NS(=O)(=O)c1ccc(Cl)s1,,inactive,,inactive,inactive,inactive,inactive,inactive,inactive,inactive,inactive,inactive,inactive,,,inactive,inactive,9.44 µM (active),26.8 µM (active)
CC1=CC[C@H](C(C)C)C=C1,,,,inactive,inactive,inactive,,inactive,,inactive,inactive,inactive,inactive,inactive,inactive,inactive,,inactive,
C=CC(=O)OCCOCCOC(=O)C=C,,inactive,inactive,inactive,inactive,inactive,inactive,inactive,inactive,inactive,inactive,inactive,inactive,61.4 µM (active),inactive,inactive,inactive,,
CC(C)O.CC(C)O.CCOC(=O)/C=C(\C)O.CCOC(=O)/C=C(\C)O.[Ti],,inactive,,inactive,inactive,inactive,inactive,inactive,inactive,inactive,inactive,inactive,inactive,inactive,inactive,,,,
OCCN1CCN(CCCN2c3ccccc3C=Cc3ccccc32)CC1,,inactive,,inactive,inactive,inactive,inactive,inactive,,inactive,inactive,inactive,inactive,,inactive,inactive,inactive,inactive,
C[N+]1(C)CCC(OC(=O)C(O)(c2ccccc2)C2CCCC2)C1 (configuration not stated),,inactive,inactive,inactive,inactive,inactive,,inactive,,,inactive,inactive,inactive,inactive,inactive,inactive,inactive,inactive,
Nc1ncn([C@H]2C[C@H](O)[C@@H](CO)O2)c(=O)n1,,inactive,,,inactive,inactive,inactive,inactive,inactive,inactive,inactive,inactive,inactive,inactive,inactive,inactive,,inactive,
Clc1ccc2c(c1)CCc1cccnc1C2=C1CCNCC1,,inactive,,inactive,inactive,inactive,inactive,inactive,inactive,inactive,inactive,inactive,inactive,,inactive,inactive,inactive,,
